About 83,000 compounds went through this panel and 20% of them were active in at least one assay; those are over-represented in the sample as a whole.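 Plates (96-well) were seeded with cells, treated with compound at one concentration, and incubated for 48 hours before percent growth was determined.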 Active and inactive are the calls of the source. The calls were made as follows: active = growth percent below 10; inactive = the rest.

The assay relates to HL-60(TB) leukemia. The assay can be described thus: NCI-60 one-dose screen, 48 h (100 = growth as untreated, 0 = no growth, -100 = all killed). The following applies: 10 µM unless noted.
For the compound `C=C(C)[C@@H]1CC[C@]2(C)[C@H](CC[C@@H]3[C@H]4[C@H]5OC[C@@]4(CCC5(C)C)CC[C@]32C)[C@@]1(C)CCCN`, the growth is -4.66% (active). The result for `COc1ccc2[nH]c(C(=O)OCc3ccc4cccc(O)c4n3)cc2c1` reads -36.8% (active); that for `O=C(O)CCC/C=C\C[C@H]1C=CC(=O)/C1=C/C[C@@H](O)CCc1cccc(C(F)(F)F)c1`, -11.7% (active); that for `N#CSCc1c(Cl)cccc1Cl`, 88.9% (inactive). The result for `Cc1cc(N2CCOCC2)nc(NCc2cc(Nc3ccnc4cc(Cl)ccc34)ccc2F)n1` reads -54.2% (active); that for `Clc1ccc2c(NCCNc3nc(N4CCCC4)nc4ccccc34)ccnc2c1`, -70% (active); that for `COc1cc(F)c(-c2nc3c(C)cccc3n2Cc2c(F)cccc2F)c(F)c1`, 78.8% (inactive). As to `CN1CCN(c2ccc(-c3ccc4ncc(C#N)c(Nc5ccc(F)c(Cl)c5)c4c3)cc2)CC1`, the growth is 22.3% (inactive). Take `COc1cc(/C=C/C(=O)c2ccc(Nc3nc(NCCO)nc(N4CCOCC4)n3)cc2)cc(OC)c1OC`: the growth is -28.6% (active). As to `Cc1cccc(Oc2ccc(Nc3ncnc4ccc(NC(=O)CN5CCN(C)CC5)cc34)cc2Cl)c1`, the growth is -40.2% (active).

As to `O=[N+]([O-])CC(c1ccccc1)c1c[nH]c2ccccc12` (centres undefined), the growth is 7.86% (active). With `CS(=O)(=O)Nc1ccc(C(=O)NC(C(=O)NO)c2ccc(-c3cccc(F)c3)cc2)cc1` (centres undefined) the figure was 103% (inactive).

Regarding `COc1cc(C(=O)N2CCN(c3ccccc3OC)CC2)c(NC(=O)c2cnccn2)cc1OCc1ccccc1`, the growth is 47.5% (inactive). As for `CN1C(=O)C(=Cc2coc3ccc(Br)cc3c2=O)C(=O)N(C)C1=O`, the growth is 111% (inactive). With `CC(C)OP(=O)(O)c1ncc(-c2ccc(C(F)(F)F)cc2)c(NC2CCCCCC2)n1`, the growth was 44.4% (inactive). For `CCOC(=O)CCN(CC(C)C)C(=S)Nc1ccccc1`, the growth is 97.2% (inactive). On to `CC(C)(C)NCC(O)COc1c(Br)c(Br)c(Br)c2c1OC(C)(C)C2` (centres undefined), for which the growth was -59.3% (active). For `CCn1cnc2c1c(=O)[nH]c(=O)n2CC1CCC(CNS(=O)(=O)c2ccc(OC3CCOCC3)c(F)c2)CC1` (centres undefined), the growth is 13.2% (inactive). On to `O=C(/C=C/c1nnc2n(Cc3ccccc3)c(=O)c3c4c(sc3n12)CCCC4)c1ccccc1`, for which the growth was 43.5% (inactive).

For the compound `CC1(C)C(=O)/C(=C\c2ccccn2)C[C@]2(C)[C@H]3CC[C@@H]4[C@@H](C(=O)/C=C/c5ccccn5)CC[C@@]4(C)[C@]3(C)CC[C@@H]12`, the growth was -14.4% (active). Take `CCN(CC)CCOc1cccc2c1C(=O)c1ccccc1C2=O`: the growth was 93.3% (inactive).

`COCCn1cc(-c2nc(-c3cn(CCOC)c4ncccc34)cs2)c2cc(F)ccc21`: the growth is 97.8% (inactive). Consider `N#C/C(=C\c1ccc(F)cc1)n1nc2cccc(F)c2n1`, for which the growth is 8.65% (active).

Turning to `O=C(CNc1ncco1)Nc1ccc(S(=O)(=O)c2ccc(NC(=O)CNc3ncco3)cc2)cc1`, the growth was 44.8% (inactive). The result for `COc1cc2oc(-c3cccc(NC(=O)Nc4ccc5c(c4)OCO5)c3)cc(=O)c2c(OC)c1OC` reads 56.8% (inactive). With `COc1cc(-c2nc(Nc3nc4ccccc4s3)[nH]c(=O)c2C#N)cc(OC)c1O`, the growth is 98% (inactive). Regarding `COc1ccc(-n2c(N)c(-c3nc4ccccc4[nH]3)cc(C#N)c2=O)cc1`, the growth was 99% (inactive).

For `O=C(/C(=C/c1cccc([N+](=O)[O-])c1)c1ccccc1)c1ccccc1`, the growth is 10.6% (inactive). For `COC(=O)/C=C1\SC(=Nc2cccc(OC)c2)N(CCc2c[nH]c3ccccc23)C1=O`, the growth was 22.2% (inactive). Regarding `Cc1[nH]c(C(=O)Nc2ccc(C(N)=O)cc2NC(C)C)c(Cl)c1Cl`, the growth is 99.7% (inactive). With `Clc1ccc(C(SCc2ccccc2)SCc2ccccc2)cc1`, the growth was 97.6% (inactive). Turning to `COc1ccc(C(=S)N2CCN(c3cccc(C)c3)CC2)cc1OC`, the growth is 57.3% (inactive). The result for `COc1ccc(C[C@H](N)C(=O)N[C@@H]2[C@@H](CO)OC(n3cnc4c(N(C)C)ncnc43)[C@@H]2O)cc1` (some centres undefined) reads -29.9% (active); that for `FC(F)(F)c1cc(Nc2ccc3cc(OCCCN4CCOCC4)ccc3n2)ccc1Cl`, 29% (inactive). With `COc1ccc(-c2nnc(SCC(=O)N3CCN(c4cc5c(cc4F)c(=O)c(C(=O)O)cn5C4CC4)CC3)o2)cc1OC`, the growth was 66.8% (inactive). In the case of `COc1c(C2CC(=O)Nc3c2cnn3Cc2ccco2)cc2c(c1OC)OCO2` (centres undefined), the growth was -25.8% (active). In the case of `Cc1nc(Nc2cn[nH]c2C(=O)Nc2ccc(CN3CCN(C)CC3)cc2)c2ccsc2n1`, the growth was 113% (inactive).

For the compound `CC1=C(C(=O)/C=C/c2ccc(N(C)C)cc2)C(c2ccccc2)NC(=S)N1` (centres undefined), the growth was 99.4% (inactive). On to `CC(=Nc1ccccc1)C1=C(O)C(Cc2ccccc2)NC1=O` (centres undefined), for which the growth was -52.3% (active).

Source of the values: PubChem BioAssay (NCI).
